Reference: PubChem BioAssay (Tox21)
Records with an inconclusive call do not appear. Calls of active or inactive are those of the source. Unless noted, calls follow the shape of the dose curve; as a rule, active = well fitted curve in the direction sought with a large enough effect in the repeat runs; inconclusive = weak or mixed curves; inactive = no such curve, though single readings can be large; an effect the other way counts as inactive or inconclusive.

How the values were obtained:
[1] = qHTS assay for small molecule agonists of the p53 signaling pathway (AID 651631; calls by dose curve; also: nearly all actives have a fitted effect of over 15% in size)
Method in brief: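 HCT-116 cells carrying a stable p53 response element–beta-lactamase reporter were plated, rested 5 h at 37 °C, then exposed to compound in DMSO for 16 h at 37 °C; reporter activity was read as FRET substrate fluorescence after 2 h at room temperature.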

[2] = qHTS assay for small molecule agonists of the p53 signaling pathway - cell viability (AID 651633; calls by dose curve; also: series mostly up to about 83 µM; nearly all actives have a fitted effect of over 30% in size)
Method in brief: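 p53RE-bla cells were treated with compound for 16 hours at 37 C. Cytotoxicity was then measured as CellTiter-Glo luminescence after 30 min at room temperature.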

[3] = qHTS assay for small molecules that induce genotoxicity in human embryonic kidney cells expressing luciferase-tagged ATAD5 - cell viability (AID 651634; calls by dose curve; also: nearly all actives have a fitted effect of over 25% in size)
Method in brief: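 Seeding of 2,000 HEK293T ATAD5-luciferase cells per well preceded pin-tool compound transfer. Plates sat 15.5 hr at 37C under 5% CO2, then fluorescence was read after 30 min with CellTiter-Fluor.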

[4] = qHTS assay for small molecule disruptors of the mitochondrial membrane potential - cell viability (AID 720634; calls by dose curve;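 also: human HepG2 liver cancer cells; series mostly up to about 83 µM; nearly all actives have a fitted effect of over 20% in size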)
Method in brief: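 Measuring cytotoxicity alongside mitochondrial potential, the screen quantified ATP by luminescence in HepG2 cells after 1 hr compound incubation and a 30 min room-temperature CellTiter-Glo step.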

[5] = qHTS assay to test for compound auto fluorescence at 590 nm (red) in HepG2 cells (AID 720674)
Method in brief: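 Seeding: 2,000 HepG2 cells/well, MEM/10% FBS, overnight 37 C. Dosing: compound vs DMSO. Incubation: 1 hr, 37 C, 5% CO2. Read: fluorescence 540 ex/590 em, Rose Bengal sodium as red reference.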

[6] = qHTS assay to test for compound auto fluorescence at 535 nm (green) in HepG2 cells (AID 720675)
[7] = qHTS assay to test for compound auto fluorescence at 460 nm (blue) in HEK293 cells (AID 720678)
Method in brief: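 Triamterene serves as the blue fluorophore standard. Compound signal at 405/460 nm is read in HEK293 wells (2,000 cells, 10% dialyzed FBS) after overnight treatment at 37C.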

[8] = qHTS assay to test for compound auto fluorescence at 535 nm (green) in HEK293 cells (AID 720680)
[9] = qHTS assay to test for compound auto fluorescence at 460 nm (blue) in HEK293 cell free culture (AID 720681)
Method in brief: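 Compounds were added to cell-free DMEM with 10% FBS and fluorescence read directly. The blue channel used 405 nm excitation and 460 nm emission, with triamterene as the reference fluorophore.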

[10] = qHTS assay to test for compound auto fluorescence at 535 nm (green) in HEK293 cell free culture (AID 720682)
Method in brief: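 Read-out: 485/535 nm fluorescence intensity, calibrated against fluorescein. Medium only (DMEM + 10% FBS, no cells); test compound or DMSO vehicle added by pintool before plate reading.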

[11] = qHTS assay to test for compound auto fluorescence at 590 nm (red) in HEK293 cell free culture (AID 720683)
Method in brief: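 Cell-free wells of DMEM with 10% FBS received compound, and intrinsic fluorescence was read at excitation/emission 540/590 nm. Values expressed as equivalence to Rose Bengal sodium.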

[12] = qHTS assay to test for compound auto fluorescence at 590 nm (red) in HepG2 cell free culture (AID 720684)
Method in brief: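 Compound was pinned into wells holding MEM with 10% FBS and no cells, and red fluorescence was read at Ex/Em 540/590 nm. Signal is expressed as auto fluorescence equivalency relative to Rose Bengal sodium.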

[13] = qHTS assay to test for compound auto fluorescence at 460 nm (blue) in HepG2 cell free culture (AID 720685)
Method in brief: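 Compound (23 nL) or DMSO pinned into cell-free MEM with 10% FBS; blue fluorescence read at 405/460 nm excitation/emission, expressed as auto-fluorescence equivalency to triamterene.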

[14] = qHTS assay to test for compound auto fluorescence at 460 nm (blue) in HepG2 cells (AID 720687)
Method in brief: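 HepG2 cells in MEM with 10% FBS, attached overnight at 37 C, were exposed to compound or DMSO for 1 hr at 37 C, 5% CO2. Blue fluorescence was read at 405/460 nm, with triamterene as reference fluorophore.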

[15] = biological target: Glucocorticoid receptor (Homo sapiens) (UniProt P04150); assay: qHTS assay to identify small molecule agonists of the glucocorticoid receptor (GR) signaling pathway (AID 720691; active = well fitted activation curve with a large enough effect in the signal ratio in the repeat runs, not every such curve was filed as active; the % refers to the signal ratio)
Sequence of Glucocorticoid receptor (Homo sapiens) (P04150 whole entry, looked up): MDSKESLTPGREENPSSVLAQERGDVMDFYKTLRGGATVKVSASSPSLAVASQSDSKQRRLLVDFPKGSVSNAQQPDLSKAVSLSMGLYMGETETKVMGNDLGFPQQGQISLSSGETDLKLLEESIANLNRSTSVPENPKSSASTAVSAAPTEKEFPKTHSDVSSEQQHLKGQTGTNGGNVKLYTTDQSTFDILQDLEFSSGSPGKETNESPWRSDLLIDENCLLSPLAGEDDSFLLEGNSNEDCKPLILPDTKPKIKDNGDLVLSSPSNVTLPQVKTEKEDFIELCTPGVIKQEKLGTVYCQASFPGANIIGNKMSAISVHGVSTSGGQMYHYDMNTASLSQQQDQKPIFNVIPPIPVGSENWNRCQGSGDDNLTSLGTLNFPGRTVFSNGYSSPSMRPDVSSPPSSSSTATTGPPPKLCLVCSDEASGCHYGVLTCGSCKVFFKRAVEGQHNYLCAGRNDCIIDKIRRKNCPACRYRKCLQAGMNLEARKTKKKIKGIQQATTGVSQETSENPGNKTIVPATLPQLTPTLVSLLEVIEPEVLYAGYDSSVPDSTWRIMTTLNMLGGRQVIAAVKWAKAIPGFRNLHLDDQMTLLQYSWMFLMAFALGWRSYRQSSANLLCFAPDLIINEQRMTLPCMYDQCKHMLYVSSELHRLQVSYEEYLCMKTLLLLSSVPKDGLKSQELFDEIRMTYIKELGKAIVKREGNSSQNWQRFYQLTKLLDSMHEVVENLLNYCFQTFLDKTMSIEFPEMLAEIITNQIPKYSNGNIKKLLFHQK
Method in brief: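 Reporter read-out: fluorescence intensity following 2 h room-temperature LiveBLAzer B/G FRET substrate loading. Prior step: GR-bla HeLa cells held 4 h, then treated 18 h at 37 C.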

[16] = qHTS assay for small molecule disruptors of the mitochondrial membrane potential (AID 720635)
Method in brief: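 HepG2 cells exposed to compound 1 hr at 37C, then Mito-MPS dye 30 min. Ratio read of aggregate (540/590 nm) versus monomer (490/535 nm) fluorescence.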

[17] = qHTS assay to test for compound auto fluorescence at 590 nm (red) in HEK293 cells (AID 720679)
Method in brief: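 We plated HEK293 cells in 10% dialyzed FBS medium, let them adhere for 4-5 hr, then added 23 nL compound. Overnight at 37C and 5% CO2 preceded fluorescence measurement at 540/590nm.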

[18] = biological target: Glucocorticoid receptor (Homo sapiens) (UniProt P04150); assay: qHTS assay to identify small molecule antagonists of the glucocorticoid receptor (GR) signaling pathway (AID 720692; active = well fitted inhibition curve with a large enough effect in the signal ratio in the repeat runs, not every such curve was filed as active; the % refers to the signal ratio)
Method in brief: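 Dexamethasone (5 nM final) stimulated a stably integrated GRE-beta-lactamase reporter in HeLa cells during 18 h co-incubation with compounds; signal was quantified as fluorescence intensity of B/G FRET substrate after 2 h.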

Measured: Potency

Cc1cccc2nccnc12
not listed: [16] | [17] | [18]
inactive: all other assays above

CC(C)C[C@H](NC(=O)CNC(=O)[C@H](Cc1ccc(O)cc1)NC(=O)[C@H](CO)NC(=O)[C@H](Cc1c[nH]c2ccccc12)NC(=O)[C@H](Cc1cnc[nH]1)NC(=O)[C@@H]1CCC(=O)N1)C(=O)N[C@@H](CCCN=C(N)N)C(=O)N1CCC[C@H]1C(=O)NCC(N)=O (stereo in doubt)
not listed: [7] | [15] | [18]
inactive: all other assays above

Cc1ccccc1OCC(O)CO (stereo not drawn)
not listed: [17]
inactive: all other assays above

NCCN1CCOCC1
not listed: [12] | [16]
inactive: all other assays above

CCCC/C=C\CCCCCCCCCC=O
not listed: [15] | [16] | [18]
inactive: all other assays above
